# Data from paper PMC11006913.
# Where a chain is given by its changes, count along the chain named.
# How the values were obtained:
# Assay in all cases: PBM; 200 nM protein, PBS
# Details in all cases: dsDNA, one strand shown
# HOXC9 [1] = target: HOXC9 (Homo sapiens, UniProt P31274 178-260, K195R)
# HOXC9 [2] = target: HOXC9 (Homo sapiens, UniProt P31274 178-260)
# HOXC9 [3] = target: HOXC9 (Homo sapiens, UniProt P31274 178-260, R193K)
# HOXC9 [4] = target: HOXC9 (Homo sapiens, UniProt P31274 178-260, R222W)
# Sequence of HOXC9 (Homo sapiens, UniProt P31274 178-260, R222W) (P31274 178-260 R222W): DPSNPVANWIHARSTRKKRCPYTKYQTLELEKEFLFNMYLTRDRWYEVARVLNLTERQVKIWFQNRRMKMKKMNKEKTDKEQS
# SIX6 [5] = target: T1, SIX6 (Homo sapiens, UniProt O95475 114-200, L143V)
# T1 sequence: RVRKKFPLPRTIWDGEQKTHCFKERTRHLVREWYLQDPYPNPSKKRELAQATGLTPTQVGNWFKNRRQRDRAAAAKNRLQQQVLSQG
# HOXC10 = HOXC10 (Homo sapiens, UniProt Q9NYD6 254-340)
# Sequence of HOXC10 (Q9NYD6 254-340): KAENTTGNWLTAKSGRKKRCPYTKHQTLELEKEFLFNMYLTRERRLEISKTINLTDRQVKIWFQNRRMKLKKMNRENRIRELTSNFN
# SIX6 [6] = target: T2, SIX6 (Homo sapiens, UniProt O95475 114-200, H141N)
# T2 sequence: T1 sequence with H28N, V30L
# SIX6 [7] = target: T3, SIX6 (Homo sapiens, UniProt O95475 114-200, L143M)
# T3 sequence: T1 sequence with V30M
# SIX6 [8] = target: T4, SIX6 (Homo sapiens, UniProt O95475 114-200, L143I)
# T4 sequence: T1 sequence with V30I
# SIX6 [9] = target: T5, SIX6 (Homo sapiens, UniProt O95475 114-200, T165A)
# T5 sequence: T1 sequence with V30L, T52A
# SIX6 [10] = target: T6, SIX6 (Homo sapiens, UniProt O95475 114-200)
# T6 sequence: T1 sequence with V30L
# HOXA4 [11] = target: HOXA4 (Homo sapiens, UniProt Q00056 201-287, W262R)
# Sequence of HOXA4 (Homo sapiens, UniProt Q00056 201-287, W262R) (Q00056 201-287 W262R): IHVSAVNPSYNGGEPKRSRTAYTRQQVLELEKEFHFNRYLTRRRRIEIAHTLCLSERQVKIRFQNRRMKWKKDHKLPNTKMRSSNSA
# HOXA4 [12] = target: HOXA4 (Homo sapiens, UniProt Q00056 201-287, R217L)
# Sequence of HOXA4 (Homo sapiens, UniProt Q00056 201-287, R217L) (Q00056 201-287 R217L): as the sequence (Q00056 201-287 W262R) above, with R17L, R62W counted along it
# HOXA4 [13] = target: HOXA4 (Homo sapiens, UniProt Q00056 201-287)
# Sequence of HOXA4 (Homo sapiens, UniProt Q00056 201-287) (Q00056 201-287): as the sequence (Q00056 201-287 W262R) above, with R62W counted along it
# VENTX = target: T7, VENTX (Homo sapiens, UniProt O95231 78-163)
# T7 sequence: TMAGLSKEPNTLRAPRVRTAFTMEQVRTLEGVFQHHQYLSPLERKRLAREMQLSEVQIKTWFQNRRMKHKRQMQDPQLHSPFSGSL
# HOXB6 = HOXB6 (Homo sapiens, UniProt P17509 132-218)
# Sequence of HOXB6 (P17509 132-218): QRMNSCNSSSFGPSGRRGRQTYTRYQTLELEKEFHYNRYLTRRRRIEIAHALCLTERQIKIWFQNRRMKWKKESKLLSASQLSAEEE
# PAX4 [14] = target: T8, PAX4 (Homo sapiens, UniProt O43316 9-242)
# T8 sequence: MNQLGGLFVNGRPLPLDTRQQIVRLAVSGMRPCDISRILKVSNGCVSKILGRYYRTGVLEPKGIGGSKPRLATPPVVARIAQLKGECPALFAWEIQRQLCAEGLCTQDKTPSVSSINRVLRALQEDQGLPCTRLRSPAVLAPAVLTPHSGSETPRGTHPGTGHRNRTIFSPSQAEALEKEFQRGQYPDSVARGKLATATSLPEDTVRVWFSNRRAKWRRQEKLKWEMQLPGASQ
# PAX4 [15] = target: T9, PAX4 (Homo sapiens, UniProt O43316 9-242, R200Q)
# T9 sequence: T8 sequence with R192Q
# NKX2-6 = target: T10, NKX2-6 (Homo sapiens, UniProt A6NCS4 118-204, R150C)
# T10 sequence: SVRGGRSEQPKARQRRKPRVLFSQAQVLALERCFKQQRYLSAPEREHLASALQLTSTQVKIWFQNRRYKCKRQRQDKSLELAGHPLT
# SHOX = SHOX (Homo sapiens, UniProt O15266 103-189, R173C)
# Sequence of SHOX (O15266 103-189 R173C): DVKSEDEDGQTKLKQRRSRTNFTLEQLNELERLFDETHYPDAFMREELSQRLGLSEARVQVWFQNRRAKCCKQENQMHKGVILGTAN
# Sequence of HOXC9 (Homo sapiens, UniProt P31274 178-260) (P31274 178-260): as the sequence (P31274 178-260 R222W) above, with W45R counted along it
# Sequence of HOXC9 (Homo sapiens, UniProt P31274 178-260, K195R) (P31274 178-260 K195R): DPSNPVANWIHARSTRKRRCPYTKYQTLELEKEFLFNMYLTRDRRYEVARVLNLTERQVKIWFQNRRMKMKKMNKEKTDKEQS
# Sequence of HOXC9 (Homo sapiens, UniProt P31274 178-260, R193K) (P31274 178-260 R193K): as the sequence (P31274 178-260 R222W) above, with R16K, W45R counted along it
sequence,measurement,setting,value
CCCGGCTC,binding signal,HOXC9 [1],"9.4 upbm affinity estimate (log intensity, higher = more binding, comparable within an allelic series)"
same,binding signal,HOXC9 [2],"9.46 upbm affinity estimate (log intensity, higher = more binding, comparable within an allelic series)"
same,binding signal,HOXC9 [3],"9.4 upbm affinity estimate (log intensity, higher = more binding, comparable within an allelic series)"
same,binding signal,HOXC9 [4],"9.63 upbm affinity estimate (log intensity, higher = more binding, comparable within an allelic series)"
CGCACGCC,binding signal,SIX6 [5],"8.88 upbm affinity estimate (log intensity, higher = more binding, comparable within an allelic series)"
same,binding signal,HOXC10,"10.1 upbm affinity estimate (log intensity, higher = more binding, comparable within an allelic series)"
same,binding signal,SIX6 [6],"8.95 upbm affinity estimate (log intensity, higher = more binding, comparable within an allelic series)"
same,binding signal,SIX6 [7],"8.91 upbm affinity estimate (log intensity, higher = more binding, comparable within an allelic series)"
same,binding signal,SIX6 [8],"8.97 upbm affinity estimate (log intensity, higher = more binding, comparable within an allelic series)"
same,binding signal,SIX6 [9],"8.87 upbm affinity estimate (log intensity, higher = more binding, comparable within an allelic series)"
same,binding signal,SIX6 [10],"8.9 upbm affinity estimate (log intensity, higher = more binding, comparable within an allelic series)"
CCGAGACC,binding signal,HOXA4 [11],"9.83 upbm affinity estimate (log intensity, higher = more binding, comparable within an allelic series)"
same,binding signal,HOXA4 [12],"9.77 upbm affinity estimate (log intensity, higher = more binding, comparable within an allelic series)"
same,binding signal,HOXA4 [13],"9.83 upbm affinity estimate (log intensity, higher = more binding, comparable within an allelic series)"
CCCCCAGC,binding signal,VENTX,"8.03 upbm affinity estimate (log intensity, higher = more binding, comparable within an allelic series)"
CGACGCGA,binding signal,VENTX,"8.03 upbm affinity estimate (log intensity, higher = more binding, comparable within an allelic series)"
GTCCTGCA,binding signal,VENTX,"8.28 upbm affinity estimate (log intensity, higher = more binding, comparable within an allelic series)"
CGCAATTA,binding signal,HOXB6,"11.7 upbm affinity estimate (log intensity, higher = more binding, comparable within an allelic series)"
CGGGCCCG,binding signal,PAX4 [14],"9.62 upbm affinity estimate (log intensity, higher = more binding, comparable within an allelic series)"
same,binding signal,PAX4 [15],"9.41 upbm affinity estimate (log intensity, higher = more binding, comparable within an allelic series)"
CCAGGACC,binding signal,VENTX,"7.74 upbm affinity estimate (log intensity, higher = more binding, comparable within an allelic series)"
CCGCCCCC,binding signal,VENTX,"7.95 upbm affinity estimate (log intensity, higher = more binding, comparable within an allelic series)"
same,binding signal,HOXB6,"8.81 upbm affinity estimate (log intensity, higher = more binding, comparable within an allelic series)"
GCAGGCGC,binding signal,HOXA4 [11],"9.8 upbm affinity estimate (log intensity, higher = more binding, comparable within an allelic series)"
same,binding signal,HOXC10,"9.86 upbm affinity estimate (log intensity, higher = more binding, comparable within an allelic series)"
same,binding signal,HOXA4 [12],"9.64 upbm affinity estimate (log intensity, higher = more binding, comparable within an allelic series)"
same,binding signal,NKX2-6,"9.36 upbm affinity estimate (log intensity, higher = more binding, comparable within an allelic series)"
same,binding signal,HOXA4 [13],"9.74 upbm affinity estimate (log intensity, higher = more binding, comparable within an allelic series)"
GCCAGCGA,binding signal,VENTX,"8.16 upbm affinity estimate (log intensity, higher = more binding, comparable within an allelic series)"
CAGCCAGG,binding signal,HOXC9 [1],"9.53 upbm affinity estimate (log intensity, higher = more binding, comparable within an allelic series)"
same,binding signal,VENTX,"8.23 upbm affinity estimate (log intensity, higher = more binding, comparable within an allelic series)"
same,binding signal,SIX6 [5],"8.86 upbm affinity estimate (log intensity, higher = more binding, comparable within an allelic series)"
same,binding signal,SIX6 [6],"9.06 upbm affinity estimate (log intensity, higher = more binding, comparable within an allelic series)"
same,binding signal,SIX6 [7],"9.06 upbm affinity estimate (log intensity, higher = more binding, comparable within an allelic series)"
same,binding signal,SIX6 [8],"9.03 upbm affinity estimate (log intensity, higher = more binding, comparable within an allelic series)"
same,binding signal,HOXC9 [2],"9.58 upbm affinity estimate (log intensity, higher = more binding, comparable within an allelic series)"
same,binding signal,SIX6 [9],"9.02 upbm affinity estimate (log intensity, higher = more binding, comparable within an allelic series)"
same,binding signal,HOXC9 [3],"9.41 upbm affinity estimate (log intensity, higher = more binding, comparable within an allelic series)"
same,binding signal,SIX6 [10],"9.07 upbm affinity estimate (log intensity, higher = more binding, comparable within an allelic series)"
same,binding signal,HOXC9 [4],"9.62 upbm affinity estimate (log intensity, higher = more binding, comparable within an allelic series)"
AGGGTCCC,binding signal,HOXA4 [11],"9.9 upbm affinity estimate (log intensity, higher = more binding, comparable within an allelic series)"
same,binding signal,HOXA4 [12],"9.79 upbm affinity estimate (log intensity, higher = more binding, comparable within an allelic series)"
same,binding signal,HOXA4 [13],"9.74 upbm affinity estimate (log intensity, higher = more binding, comparable within an allelic series)"
CAGGCGCC,binding signal,SIX6 [5],"8.82 upbm affinity estimate (log intensity, higher = more binding, comparable within an allelic series)"
same,binding signal,SIX6 [6],"8.85 upbm affinity estimate (log intensity, higher = more binding, comparable within an allelic series)"
same,binding signal,SIX6 [7],"8.82 upbm affinity estimate (log intensity, higher = more binding, comparable within an allelic series)"
same,binding signal,SIX6 [8],"8.87 upbm affinity estimate (log intensity, higher = more binding, comparable within an allelic series)"
same,binding signal,SIX6 [9],"8.89 upbm affinity estimate (log intensity, higher = more binding, comparable within an allelic series)"
same,binding signal,SIX6 [10],"8.81 upbm affinity estimate (log intensity, higher = more binding, comparable within an allelic series)"
GCAATTAC,binding signal,HOXB6,"11.7 upbm affinity estimate (log intensity, higher = more binding, comparable within an allelic series)"
AATTATTA,binding signal,HOXA4 [12],"12 upbm affinity estimate (log intensity, higher = more binding, comparable within an allelic series)"
same,binding signal,HOXC9 [4],"11.1 upbm affinity estimate (log intensity, higher = more binding, comparable within an allelic series)"
same,binding signal,HOXB6,"11.8 upbm affinity estimate (log intensity, higher = more binding, comparable within an allelic series)"
CGGCTAGC,binding signal,HOXC10,"9.98 upbm affinity estimate (log intensity, higher = more binding, comparable within an allelic series)"
ACCAAATA,binding signal,HOXC10,"10.8 upbm affinity estimate (log intensity, higher = more binding, comparable within an allelic series)"
AGAGGACC,binding signal,HOXB6,"8.88 upbm affinity estimate (log intensity, higher = more binding, comparable within an allelic series)"
GAGTCGCC,binding signal,NKX2-6,"9.64 upbm affinity estimate (log intensity, higher = more binding, comparable within an allelic series)"
CAGGCCGG,binding signal,HOXB6,"8.84 upbm affinity estimate (log intensity, higher = more binding, comparable within an allelic series)"
AATTAACC,binding signal,PAX4 [14],"12.1 upbm affinity estimate (log intensity, higher = more binding, comparable within an allelic series)"
same,binding signal,PAX4 [15],"11.9 upbm affinity estimate (log intensity, higher = more binding, comparable within an allelic series)"
same,binding signal,SHOX,"9.27 upbm affinity estimate (log intensity, higher = more binding, comparable within an allelic series)"
CACGGCGG,binding signal,HOXB6,"8.99 upbm affinity estimate (log intensity, higher = more binding, comparable within an allelic series)"
AATTATCG,binding signal,SHOX,"9.18 upbm affinity estimate (log intensity, higher = more binding, comparable within an allelic series)"
CCGCCGAG,binding signal,NKX2-6,"9.67 upbm affinity estimate (log intensity, higher = more binding, comparable within an allelic series)"
AATTATCT,binding signal,PAX4 [14],"12.2 upbm affinity estimate (log intensity, higher = more binding, comparable within an allelic series)"
same,binding signal,PAX4 [15],"11.9 upbm affinity estimate (log intensity, higher = more binding, comparable within an allelic series)"
GCCGGCGA,binding signal,PAX4 [14],"9.12 upbm affinity estimate (log intensity, higher = more binding, comparable within an allelic series)"
same,binding signal,PAX4 [15],"9.11 upbm affinity estimate (log intensity, higher = more binding, comparable within an allelic series)"
CACGGCTG,binding signal,NKX2-6,"9.52 upbm affinity estimate (log intensity, higher = more binding, comparable within an allelic series)"
AGAGCTCT,binding signal,HOXC10,"10 upbm affinity estimate (log intensity, higher = more binding, comparable within an allelic series)"
AGCCGGTC,binding signal,NKX2-6,"9.54 upbm affinity estimate (log intensity, higher = more binding, comparable within an allelic series)"
